The results in this text go back to PubChem BioAssay AID1508600 (Functional Genomics Laboratory (NCATS/FGL), 2020).

Screen size: about 53,000 sequences; about 3,700 (7%) were called active. Many of the other results were omitted from the sample, so actives are more common in it than they were. Values without a mark were called inactive.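 Rule for the calls: active = gene knockdowns whose robust z-score for IL-1 alpha signal is at least 2 or at most -2, so actives lie on both sides; inactive = the rest.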

The assay in a line: Components of the Cytosolic LPS Sensing Pathway: Gene Identification via Genome-wide siRNA Screen.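 Note: robust z of the log signal after scaling to non-targeting control siRNA wells of the plate.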 Particulars: RAW264.7 macrophages, IL-1a HTRF, actives lie on both sides, screened at 100 nM (by protocol), cells primed 5 h with Pam3CSK4 first. The procedure, abridged: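 Using IL-1a HTRF as read-out, the screen measured release from RAW264.7 cells after 48h siRNA knockdown (100 nM), 5 h Pam3CSK4 priming and 24 h cytosolic LipidA. Values were expressed relative to negative-control wells as robust z-scores.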
(In general: TR-FRET usually uses a lanthanide donor and a delayed reading to cut background.)
CCUUCAGACUGUCAACAAUTT against Chrm2: the z-score is -0.386.

“GGUAUGAGUACAAAUACUGTT against Tek”: the z-score is 1.97.

With GGAAGUAGCCCAGAAGUGUTT against Rad51d, the z-score is -0.337.

As for CGUGAGCACAAAAAUAUUGTT against Fchsd2, the z-score was -0.251.

As for GGUGACCAGCUCCAUUUCUTT against Ccn5, the z-score is 2.61 (active).

On to GGACUUAUCACUAUUUGCATT against Dlgap3, for which the z-score was 0.782.

On to GCUCGGCUUUAGAGACCUATT against Cox19, for which the z-score is 0.379.

For GCCACAGAAAGUGAUUGAGTT against Rbp7, the z-score is -0.418.

Consider GGCCAUUCUUUGUCACCCATT against Os9, for which the z-score is -2.87 (active).

For the sequence GCAAAUUGGUCAUCGACUGTT against Alg1, the z-score is 0.0456.

On to GGACAAUUGAAAACUGCCUTT against Gpd1, for which the z-score is 2.95 (active).

Consider GGAGAUCCUUCAUUACCUGTT against Psap, for which the z-score was -1.34.

In the case of CGUCGUGGUUGGUAUGUAATT against Sacs, the z-score is -1.18.

On to GGCAUUGCAUUCUCACAUGTT against Gabarapl1, for which the z-score was 0.319.

Turning to CCUGAUGUUAUUCCUUUUATT against Klhl20, the z-score was -0.524.

For GGAGGGAGUAUCCAUGUCATT against Nr2c2, the z-score was 0.209.

With GCUGGCUGUUUCACUACAGTT against Tdh, the z-score was 3.19 (active).

Take GGCCUUCGAAAUAAUUCUGTT against Ppp1r14d: the z-score is -0.605.

As to GGAGCUUCAAGGUCUGUCGTT against Tmc6, the z-score was -2.65 (active).

For the sequence GCAAAAAAUCACUUCGAGUTT against Mgat4a, the z-score is -0.377.

Take GGAAAUGCGUCAAAAGACUTT against H2az1: the z-score was 0.04.

Take GGCCCUAGAUAUUGAUUUUTT against Rbp2: the z-score was -0.338.

Turning to GGUGGAGGAUUUUUCAGAUTT against Hs6st2, the z-score was 2.42 (active).

As to GGAGUACGACUACUACGGUTT against Sfrp5, the z-score was 0.83.

Consider GGGAAACUUGAACUUUGAUTT against Rsph1, for which the z-score is -1.54.

Regarding GGUCCUUGCAUUUCAUCAATT against A630005I04Rik, the z-score was 1.6.

For the sequence CCACUAAUAGUCGUAGAAUTT against Dand5, the z-score is 0.535.

Regarding AAGGAAGUCUGUCCAAGGUTT against Olfr192, the z-score is -0.284.

For the sequence CGAGGAUGACUUGAUGACCTT against Ajm1, the z-score was -2.18 (active).

In the case of GGAUUUACCUUACAAAAGUTT against Aff2, the z-score is 0.578.

With GGGAAUAGCAAAUAAAGCATT against Lztr1, the z-score is -0.674.

Regarding GGCAGAUCAGAAUUGAAUUTT against Fgd6, the z-score was -0.528.

With CCUCUGUUAUGGUAAUUCUTT against Olfr1323, the z-score was -0.371.

Turning to “GGAGAAAUGCCAUUGCGUCTT against Wnt3”, the z-score is 0.169.

As for GGUUAAAGUUAAAUCUGUCTT against C6, the z-score was -2.35 (active).

Regarding GGUUGCACUCAUCUUAAAATT against Zfp9, the z-score is 1.59.

Take CGUACCAUGUAAAUUCUAUTT against Impa1: the z-score was 0.843.

Consider GGAUGUCUAUUUUUGGUCATT against Esd, for which the z-score is -0.819.

GGAACACAGAGGUAAAAGGTT against Olfr446: the z-score is -2.66 (active).

GUUUCAGUGCAGCCAUUACTT against Olfr518: the z-score is -0.747.

With GGAGAACAUAAAAAUGGUGTT against Stk39, the z-score is -0.0786.

With GGAACUCAGUCAGGACCAATT against Hnf4aos, the z-score was 0.954.

Take CCUUGAGCAAAUCACACAUTT against Stk32b: the z-score was 3.94 (active).

On to CCAAUUUACGACAAAUCGUTT against Entpd4, for which the z-score was -0.56.

Turning to GGUCUUCUUUGAUGUGAGGTT against Ppic, the z-score was -0.832.

CCUUAUACCAUAGAGAACATT against Bfar: the z-score is 1.14.

As to GCGGUUUUGUGUCAGGGACTT against 4833408A19Rik, the z-score is -0.682.

In the case of GGAAGUCUGUCCAAAGCAUTT against Olfr190, the z-score is 0.248.

With GCAUAUUGUGCGACUUUUCTT against Utp15, the z-score is -2.16 (active).

Turning to GGUAGCAUGCUUUUGGUGCTT against Unkl, the z-score is 0.329.

With GCCAAAGUAGCAUUAGUGATT against Dip2b, the z-score is -1.39.

For CCGUCACUUUUAACCAUGUTT against Speg, the z-score was 4.19 (active).

Take GGAAAUAUAUCUGAAAGGGTT against Sphkap: the z-score was 0.514.

Turning to CCGUCAAAACAUUACCAUUTT against Hmcn2, the z-score is -0.363.

As for GCUCUAGGAAUCCAAAUAUTT against 9930014A18Rik, the z-score was 0.8.

Regarding GGAGAUUGUGGAAAUGCUUTT against Skiv2l, the z-score was 0.459.

As to CGAUCCCUGUCUGUUGGAUTT against Spint4, the z-score is 0.944.

For the sequence CCGGUCAAAAUUGAAAAGGTT against Bves, the z-score is 0.666.

Turning to GCGAGUACUUACUCUUCGUTT against Rpl3, the z-score is -0.355.

For the sequence GGAAAUCGAGCAUGUCUUCTT against Stk32c, the z-score is 2.21 (active).

For GCUCUUGGUCCGUCUUCAGTT against 6030452D12Rik, the z-score was -1.76.

As to CCAAUCGGUGAUCAAGAAATT against Tfap2e, the z-score is -0.525.

With CGAGGAGUGGUAUUUUUACTT against Slc34a1, the z-score is 0.0248.

For the sequence GGAACAAUUGUUCCUGUGATT against Kcne1, the z-score is -2.04 (active).

In the case of GCACGAGGAUGUGAUAUUCTT against Txndc2, the z-score was -0.65.

On to GGACACAGACAUCCUCUUGTT against Sult5a1, for which the z-score was 1.04.

For CGGAUCGGUGCGAGAAUAATT against Gpatch3, the z-score was 0.61.

In the case of GGAAUGCAAAAAACUCUGGTT against Gzmg, the z-score is 0.906.

Consider CCACCCACUAAACCUAAAUTT against Pcolce, for which the z-score was 0.136.

As for GGCAAGGACUCCAAGGACATT against Wdr45, the z-score was -1.31.

With GGUGGAUAUUCCAUCUAUUTT against Snx14, the z-score is 2.76 (active).

For the sequence GCUAUUGAGAAACCACUUATT against Rasef, the z-score was -0.276.

With GGGAAAAUUCCAGAAUUGUTT against Serpinb9c, the z-score is -1.37.

Consider “GGUAUCUUCUCUUGGAAAATT against Tex12”, for which the z-score was -0.533.

As for GGCUGAGGAGUGGUACUUUTT against Src, the z-score is -1.13.

CCCAGGAAGCCUUUGAUCUTT against Gmnn: the z-score is 0.263.

Take CCUAAAGACGUGCAAUAUGTT against Zfp287: the z-score was 0.526.

As to GGGAUUCAGAGUCAAGAUUTT against Thpo, the z-score was -0.275.

Regarding GGCAGUUUCUGUGCUAUACTT against Olfr984, the z-score was -2.49 (active).

Turning to GGUUCGUGUGGUUUAACAUTT against Afg3l1, the z-score was 1.55.

GGCAUUGAAGGAAGUGAUCTT against Psmg3: the z-score is -2.9 (active).

In the case of GGUUUCAUUUUUCGAGGAGTT against Cit, the z-score is -0.269.

For GCUUAAGGAUCCAUAAUGUTT against Musk, the z-score is 0.981.

As to GGUUCUGAUAUACGUGUUUTT against Rraga, the z-score was 0.057.

For the sequence GGCAAAGAAUUCAAUCGGATT against Atp2b2, the z-score was -0.235.

Turning to GGUUCAUGUCAUCUUUAACTT against Calr, the z-score is -1.21.

Turning to GGGAAUCGGACCAACUUACTT against Adssl1, the z-score was 3.64 (active).

As for GGUUUCAAACUCUUGUAAUTT against Pgrmc1, the z-score is -0.139.

Take GGAAAAUAAGCAUAGUGAUTT against Spesp1: the z-score is -0.35.

For the sequence GAACACCCUGCCGACCAAATT against Tmsb10, the z-score is -0.242.

On to GGAGUUCUUGGUCUCUUUGTT against Fam214a, for which the z-score was -0.124.

In the case of CCUUUUUUUGGUAACUCGUTT against Sox11, the z-score is -0.0308.

Consider GGAUUGCCCUGUGGACAAGTT against Nr4a1, for which the z-score was 0.963.

In the case of GGCCAUGGAGAACAUAUGCTT against Trpm8, the z-score is -2.09 (active).

Turning to GGUCUUCAAUUUCUUCAAATT against 4930430F08Rik, the z-score is 0.928.

Consider GGAGCAACAGAGAUUUCUUTT against Sergef, for which the z-score was 2.07 (active).

Take GGAGUUAAACCACUCAAGATT against Ceacam11: the z-score is -0.262.

Consider GGGAUCAAUGCUUAAUACATT against Zfp2, for which the z-score was 1.1.

For GGAGCAAUUGAGAAAGAAGTT against Moap1, the z-score was 0.508.

Take GGGUAAUGGGCCAGUAUCATT against Fam229b: the z-score is -2.92 (active).

Regarding GCUCUGUUGGAAAGGUUUATT against Exosc6, the z-score was 0.0305.

In the case of GGGUUCACAUGGCAUAGUCTT against Zfp1, the z-score was -0.0137.

With CCUGCUUCUCUACAACCAUTT against Olfr1209, the z-score is -0.817.

In the case of GGUAUUCUUCCUCCAUGGGTT against Olfr638, the z-score is -3.22 (active).

GCAAAAGUUCCAAAAAUCCTT against Cryba1: the z-score was 0.0525.

Consider CCUAAGUACUGUAAGAAUATT against Mycn, for which the z-score was 0.506.

With GGAGAUCUGUGAUGAGGUGTT against Nudt22, the z-score was 2.07 (active).

For the sequence GGGUCAUCCACUUUGUCAGTT against Fam177a, the z-score is -0.584.
